Assay results taken from PubChem BioAssay (Tox21).
Calls of active or inactive are those of the source. The call rests on the fitted dose curve; in most records, active means well fitted curve in the direction sought with a large enough effect in the repeat runs; inconclusive means weak or mixed curves; inactive means flat fitted curve, though single readings scatter.

Assay: qHTS assay to test for compound auto fluorescence at 590 nm (red) in HepG2 cells (AID 720674)
Settings: HepG2 autofluorescence, red 540/590 nm, 1 h; series mostly up to 46 µM
From the text: U.S. Tox21 Program National Center for Advancing Translational Sciences [NCATS] NIH Chemical Genomics Center [NCGC] U.S. Environmental Protection Agency [EPA] National Institutes of Environmental Health Sciences [NIEHS] National Toxicology Program [NTP] U.S. Food and Drug Administration [FDA] Tox21 Assay Overview: Compound auto fluorescence often interferes with screening of the compound library against various biological targets and signaling pathways. Some of these compounds may have fluorophoric properties. Such properties may interfere with the assay outputs resulting in false positives and/or negatives. To decrease such complications and ensure the compound activities are relevant in terms of biological response, the Tox21 10K compound library was screened for auto fluorescence. From the fluorophores used as reporter signals in our screening assays, the auto fluorescence equivalencies of compounds against three fluorophores have been evaluated: Triamterene, Fluorescein and Rose Bengal sodium for blue, green and red fluorescence, respectively. The fluorescence intensities were measured using Excitation/Emission wavelengths at 405/460nm, 485/535nm and 540/590nm for blue, green and red labels, respectively. This assay includes the red fluorescence data.
Tox21 Assay Protocol Summary: 2,000 HepG2 cells in 5 uL of culture medium (MEM containing 10% FBS) per well were dispensed into black wall/clear bottom 1536-well plates using a Multidrop Combi Dispenser (ThermoFisher Scientific, Waltham, MA). The assay plates were incubated overnight at 37 C to allow cell attachment to the well bottom, followed by the transfer of 23 nL compound or DMSO vehicle by a pintool work station (Kalypsys , San Diego, CA). After the assay plates were incubated for 1 hr at 37 C and 5% CO2, fluorescence intensities in the assay plates were measured by an Envision (PerkinElmer, Shelton, CT) plate reader using three labels for measuring blue, green and red fluorescence at […] 460, 535 and 590 nm respectively.

| SMILES | outcome |
| --- | --- |
| CCCCNC(C)(C)[P+](=O)O | inactive |
| C1CN(P2(N3CC3)=NP(N3CC3)(N3CC3)=NP(N3CC3)(N3CC3)=N2)CCO1 (stereo not given) | inactive |
| CN[C@]1(c2ccccc2Cl)CCCCC1=O | inactive |
| O=c1ccc2cc(O[C@@H]3O[C@H](CO)[C@@H](O)[C@H](O)[C@H]3O)c(O)cc2o1 | inactive |
| N#CC(C#N)=Cc1cc(O)c(O)c(O)c1 | inactive |
| CC(=O)OC1CN2CCC1CC2 (stereo not given) | inactive |
| C[C@]12CC[C@H]3[C@@H](CCC4=C(Cl)C(=O)CC[C@@]43C)[C@@H]1CC[C@@H]2O | inactive |
| O=C1CCCCC1CN1CCCCC1 (stereo not given) | inactive |
| CN(C)[C@H](Cc1ccccc1)c1ccccc1 | inactive |
| Cc1cccc(C(C)c2cnc[nH]2)c1C (stereo not given) | inactive |
| CC(C)C[C@H](CN)CC(=O)O | inactive |
| c1ccc(C2(N3CCCC3)CCCCC2)cc1 | inactive |
| C[C@@H]1[C@@H]2Cc3ccc(O)cc3[C@@]1(C)CCN2CCc1ccccc1 | inactive |
| Oc1cc[c]([Hg][Cl])cc1 | inactive |
| CC(N)Cc1ccc2c(c1)OCO2 (stereo not given) | inactive |
| CCN(CC)/[N+]([O-])=N/O | inactive |
| C[C@@H]1[C@H](O)[C@@H](C)/C=C/C=C/CC/C=C/C=C/C=C/C=C/[C@H](O[C@H]2O[C@@H](C)[C@H](O)[C@@H](N)[C@H]2O)CC2O[C@](O)(C[C@@H](O)[C@H](O)CC[C@@H](O)C[C@@H](O)C[C@@H](O)CC(=O)O[C@H]1C)C[C@H](O)[C@H]2C(=O)O | inactive |
| COc1cc(OC)c(OC)cc1C=O | inactive |
| Clc1ccc2c(c1)C(c1ccccc1)=NCc1nncn1-2 | inactive |
| CC(=O)O[C@H]1C[C@H](O[C@H]2[C@@H](O)C[C@H](O[C@H]3[C@@H](O)C[C@H](OC4CC[C@@]5(C)[C@H](CC[C@@H]6[C@@H]5CC[C@]5(C)[C@@H](C7=CC(=O)OC7)CC[C@]65O)C4)O[C@@H]3C)O[C@@H]2C)O[C@H](C)[C@H]1O[C@@H]1O[C@H](CO)[C@@H](O)[C@H](O)[C@H]1O (stereo not given in full) | inactive |

| SMILES | outcome |
| --- | --- |
| C=CCN1CC[C@]23c4c5ccc(O)c4O[C@H]2[C@@H](O)C=C[C@H]3[C@H]1C5 | inactive |
| CCCCc1ccc(C(=O)O)nc1 | inactive |
| C[C@@H](Cc1ccccc1)NCCC(c1ccccc1)c1ccccc1 | inactive |
| C=CCN(C1=NCCN1)c1c(Cl)cccc1Cl | inactive |
| CNC(=O)Oc1ccccc1C(=O)Nc1ccccc1 | inactive |
| O=C1CN(O)C(c2ccccc2)=c2cc(Cl)ccc2=N1 | inactive |
| C[C@]12CC[C@@H]3c4ccc(OC(=O)N(CCCl)CCCl)cc4CC[C@H]3[C@@H]1CC[C@@H]2OP(=O)(O)O | inactive |
| C[N+]1(C)CCCCC1COC(=O)C(O)(c1ccccc1)c1ccccc1 (stereo not given) | inactive |
| CC(C)=CCN1CC[C@]2(C)c3cc(O)ccc3C[C@H]1[C@H]2C | inactive |
| O=S(=O)(O)c1cc(O)ccc1O | inactive |
| CC(C)C[C@H]1C(=O)N2CCC[C@H]2[C@]2(O)O[C@](NC(=O)[C@@H]3C[C@@H]4c5cccc6[nH]cc(c56)C[C@H]4N(C)C3)(C(C)C)C(=O)N12 | inactive |
| CCc1cc(OC)c(C[C@@H](C)N)cc1OC | inactive |
| O=P(O)(O)C(Cl)(Cl)P(=O)(O)O | inactive |
| CC(C)(C)c1ccc(O)cc1 | inactive |
| CC(=O)O[C@H]1CC[C@H]2[C@@H]3CCC4=CC(=O)CCC4=C3C=C[C@]12C | inactive |
| CC(=O)[C@@]1(O)CC[C@H]2[C@@H]3CCC4=CC(=O)CC[C@]4(C)C3(F)[C@@H](O)C[C@@]21C (stereo not given in full) | inactive |
| Oc1c(Cl)cc(Cl)cc1Cl | inactive |
| CC1COC(Cn2cncn2)(c2ccc(Oc3ccc(Cl)cc3)cc2Cl)O1 (stereo not given) | inactive |
| CCC1(C)CC(=O)NC(=O)C1 | inactive |
| CNC(C)C(O)c1ccc(O)cc1 (stereo not given) | inactive |
